Measurements: PubChem BioAssay (NCATS)
Records with an inconclusive call do not appear. A call without a number means that no potency is given here. Active and inactive are the calls of the source. The call rests on the fitted dose curve; in most records, active means well fitted cell-killing curve with a large enough effect; inconclusive means small, poorly fitted or top-dose-only effect; inactive means flat fitted curve, though single readings scatter.

Test: Cell Viability - Renal Proximal Tubule (AID 545);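 further: cells exposed to compound for 40 hours; nearly all actives have a fitted effect of over 40% in size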
Details: renal proximal tubule cells viability, primary cells of rat origin; series mostly up to 91.7 µM
In short: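 Viability taken as intracellular ATP (CellTiter-Glo luminescence) after 40 hr, 37 °C compound treatment of primary proximal tubule cells from rat kidney, 1000 cells/well; Hill-equation fits of qHTS concentration-response data gave AC50.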
For `O=C(O)c1c(Cl)cccc1Cl`, the Potency was “inactive”.
For `CC(=O)CC(C)C`, the Potency was “inactive”.
In the case of `NC(=O)/N=N/C(N)=O`, the Potency is reported as “inactive”.
For `O=C(Cl)c1cccc([N+](=O)[O-])c1`, the Potency was “inactive”.
With `CCCCC(=O)N(C)C` the Potency was “inactive”.
For `CSCCC=O`, the Potency was “inactive”.
With `CCCCC(C=O)CC` (configuration not stated) the Potency was “inactive”.
In the case of `O=Cc1cccc(Br)c1`, the Potency is reported as “inactive”.
With `C=CCn1c(=O)n(CC=C)c(=O)n(CC=C)c1=O` the Potency was “inactive”.
With `CCOc1cc(OCC)c(C(C)=O)cc1OCC` the Potency was “inactive”.
For `CCC(C)=O`, the Potency was “inactive”.
In the case of `O=C1OC(=O)c2c(Cl)c(Cl)c(Cl)c(Cl)c21`, the Potency is reported as “inactive”.
In the case of `CC=O`, the Potency is reported as “inactive”.
For `Cc1ccc(C(C)(C)C)cc1`, the Potency was “inactive”.
In the case of `CC(N)CN` (configuration not stated), the Potency is reported as “inactive”.
For `O=C1CCC(=O)O1`, the Potency was “inactive”.
For `O=[N+]([O-])c1ccc(NCCO)c(OCCO)c1`, the Potency was “inactive”.
With `ClCCl` the Potency was “inactive”.
For `Cc1ccc(C)o1`, the Potency was “inactive”.
For `NC(=S)NNC(N)=S`, the Potency was “inactive”.
For `Clc1ccc(Cl)c(Cl)c1Cl`, the Potency was “inactive”.
In the case of `O=C(Cl)c1ccccc1[N+](=O)[O-]`, the Potency is reported as “inactive”.
For `Nc1cccc(N)c1`, the Potency was “inactive”.
For `CC(C)=C1CCC(C)CC1=O` (configuration not stated), the Potency was “inactive”.
With `Nc1ccc(F)cc1F` the Potency was “inactive”.
For `COC(=O)CCC(=O)OC`, the Potency was “inactive”.
In the case of `CCc1ccccc1`, the Potency is reported as “inactive”.
For `CC(=O)OCCC(C)C`, the Potency was “inactive”.
For `C[C@@H]1CC2(OC3C[C@@]4(C)C5=CC[C@H]6C(C)(C)C(O[C@@H]7OC[C@@H](O)[C@H](O)[C@H]7O)CC[C@@]67C[C@@]57CC[C@]4(C)C31)OC(O)C1(C)OC21` (some centres not stated), the Potency was “inactive”.
For `CC(=O)Nc1ccc(N)cc1`, the Potency was “inactive”.
With `CN(C)c1cccc(O)c1` the Potency was “inactive”.
For `Nc1ccccc1S(=O)(=O)O`, the Potency was “inactive”.
